The values below come from PubChem BioAssay (NCI).

Common to all, as to experiment: NCI-60 one-dose screen, 48 h (100 = growth as untreated, 0 = no growth, -100 = all killed)
Conditions in all cases: 10 µM unless noted

Experiment [1] deals with DU-145 prostate.
Experiment [2] deals with K-562 leukemia.
Experiment [3] relates to MALME-3M melanoma.
Experiment [4] has as its system MDA-MB-231 breast.
Experiment [5] has as its system RXF 393 renal.
Experiment [6] concerns SF-268 CNS.
Experiment [7] concerns SF-295 CNS.
Experiment [8] has as its system SF-539 CNS.
Experiment [9] deals with UACC-257 melanoma.
The subject of experiment [10] is M14 melanoma.
In experiment [11] the test system is HCT-15 colon.
The test system of experiment [12] is HT29 colon.
The test system of experiment [13] is SNB-75 CNS.
Experiment [14] concerns SNB-19 CNS.
Experiment [15] relates to U251 CNS.
Experiment [16] concerns PC-3 prostate.
In experiment [17] the test system is SK-MEL-5 melanoma.
Experiment [18] has as its system UACC-62 melanoma.
For experiment [19], the system named is LOX IMVI melanoma.
The test system of experiment [20] is SK-MEL-28 melanoma.

Molecules are shown by their SMILES. About 83,000 compounds went through this panel and 20% of them were active in at least one assay; those are over-represented in the sample as a whole.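 In brief: 96-well plates, 48 h treatment, single concentration, percent growth endpoint.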 Values without a mark were called inactive. The source made the active and inactive calls. How the source made its calls: active means growth percent below 10; inactive means the rest.

For the compound `O=C(Cc1ccc(-c2ccc(OCCN3CCOCC3)cc2)cn1)NCc1ccccc1`, the growth in experiment [1] was 8.3% (active); in [2] it was 7.04% (active); in experiment [3], 40.4%; in experiment [4], 26.7%; in experiment [5] it was 29.3%; in [6], 29.6%. The growth in experiment [7] is 11.7%; in [8], -33.2% (active); in [9], 8.49% (active); in experiment [10] it was 0.711% (active); in [11], 7.16% (active); in [12], 4.32% (active). Further, the growth in experiment [13] was 15.3%; in [14], 14.1%; in experiment [15], 3.6% (active); in experiment [16], 15.2%; in experiment [17], -39.8% (active); in experiment [18], 29%. For the same compound, the growth in experiment [19] was 17.5%; in experiment [20], 36.1%.

Regarding `COc1ccc(Cl)c(Nc2nc3ccccc3nc2NS(=O)(=O)c2cccc(NC(=O)C(C)(C)N)c2)c1`, the growth was 62.4% in experiment [1]; 63.3% in [2]; 69.5% in [3]; 68.3% in experiment [4]; -10.2% (active) in experiment [5]; 49.8% in experiment [6]. Further, the growth was 12.2% in experiment [7]; 13.7% in experiment [8]; 56.9% in [9]; 51.7% in experiment [10]; 44.9% in experiment [11]; 27.7% in experiment [12]. The growth in experiment [13] was -20.2% (active); in experiment [14] it was 63.9%; in experiment [15], 35%; in [16], 22.3%; in experiment [17] it was 57.1%; in experiment [18], 36.5%. Moreover, the growth in [19] is 25.8%.

Consider `Cc1ccc(NC(=O)Nc2ccc(Nc3ncnc4sc5c(c34)CCOC5)cc2)cc1Cl`, for which the growth in experiment [1] is 114%; in [2], 108%; in experiment [3] it was 98.2%; in experiment [4], 88.5%; in [5], 95.5%; in experiment [6], 103%. Moreover, the growth was 96% in experiment [7]; 84.4% in experiment [8]; 88.8% in [9]; 99.1% in experiment [10]; 106% in experiment [11]; 81.2% in [12]. Also, the growth in [13] was 69.8%; in experiment [14], 103%; in [15] it was 87.7%; in experiment [16], 81.2%; in experiment [17], 95%; in experiment [18] it was 95.4%. For the same compound, the growth in experiment [19] was 97.3%.

For the compound `CNC(=O)c1nn(C)c2c1C(C)(C)Cc1cnc(Nc3ccc(N4CCN(C)CC4)cc3)nc1-2`, the growth in experiment [1] was 15.5%; in experiment [2], 5.4% (active); in experiment [3], -8.73% (active); in [4] it was 14.7%; in [5], -48.2% (active); in experiment [6], 7.96% (active). The growth in experiment [7] was 15.3%; in experiment [8], -28.6% (active); in experiment [9], -14.8% (active); in [10] it was 12.5%; in experiment [11] it was 3.12% (active); in experiment [12], -16.2% (active). Moreover, the growth in [13] is -20.6% (active); in experiment [14], 12.3%; in experiment [15], 8.54% (active); in experiment [16], 7.92% (active); in [17], 7.31% (active); in experiment [18] it was -9.49% (active). Further, the results for the growth in experiment [19] and in experiment [20] were 5.27% (active) and 16.2%, respectively.

Regarding `O=C(NC[C@H](O)CO)c1ccncc1Nc1ccc(I)cc1F`, the growth in [1] is 63.4%; in [2], 37.2%; in [3], -7.31% (active); in experiment [4] it was 29.8%; in experiment [5], 15.1%; in [6], 71.3%. The growth was 67.1% in experiment [7]; 52.5% in experiment [8]; -19.2% (active) in experiment [9]; 3.95% (active) in experiment [10]; 43.9% in experiment [11]; 8.1% (active) in experiment [12]. The growth in experiment [13] is 73.4%; in experiment [14] it was 51.5%; in experiment [15], 55.3%; in experiment [16] it was 86.4%; in experiment [17] it was 44.5%; in [18], -7.65% (active). Besides, the growth in experiment [19] was 25.2%.

For `Cc1nc(-c2cn3c(n2)-c2ccc(-c4cnn(C(C)(C)C(N)=O)c4)cc2OCC3)n(C(C)C)n1`, the growth was 28.7% in experiment [1]; 51% in experiment [2]; 11.1% in [3]; 31.8% in [4]; -28.1% (active) in experiment [5]; 33.1% in experiment [6]. Further, the growth is 3.66% (active) in experiment [7]; -19.5% (active) in experiment [8]; 20.2% in [9]; 40.5% in experiment [10]; 30.8% in [11]; 10.5% in experiment [12]. Also, the growth was -5.53% (active) in [13]; 30.8% in experiment [14]; 23.5% in experiment [15]; 23.5% in experiment [16]; 8.62% (active) in [17]; -22.6% (active) in experiment [18]. Further, the growth in experiment [19] was 11.6%.

For `CN1CCN(c2ccc(C(=O)Nc3n[nH]c4ccc(Cc5cc(F)cc(F)c5)cc34)c(NC3CCOCC3)c2)CC1`, the growth is 19.7% in experiment [1]; -47.8% (active) in experiment [2]; -83.4% (active) in experiment [3]; -68.7% (active) in experiment [4]; -90.5% (active) in experiment [5]; -60.5% (active) in experiment [6]. Also, the growth is -70.4% (active) in experiment [7]; -92.4% (active) in experiment [8]; -85.4% (active) in [9]; -79.7% (active) in experiment [10]; -65.7% (active) in experiment [11]; -56.8% (active) in [12]. Moreover, the growth in experiment [13] is -93.2% (active); in experiment [14], -50.3% (active); in experiment [15] it was -83.7% (active); in [16] it was -12.3% (active); in experiment [17], -96.5% (active); in [18] it was -78.4% (active). Moreover, the growth is -89.7% (active) in experiment [19] and -87% (active) in experiment [20].

For `C=CCN(/C=C1/C(=O)O[C@H](COC)[C@@]2(C)C1=C(O)C(=O)C1=C2[C@H](OC(C)=O)C[C@]2(C)C(=O)CC[C@@H]12)CC=C`, the growth in experiment [1] is 26.6%; in experiment [2], 40.9%; in [3] it was -1.8% (active); in experiment [4] it was 42%; in experiment [5], -41.1% (active); in [6], 29.9%. In addition, the growth is 5.72% (active) in experiment [7]; -19.1% (active) in experiment [8]; 15.8% in [9]; 28.2% in [10]; 24.2% in [11]; 13.7% in experiment [12]. Also, the growth was -25.3% (active) in experiment [13]; 26.2% in [14]; 21.1% in experiment [15]; 18.6% in experiment [16]; 7.65% (active) in [17]; -21% (active) in experiment [18]. Further, the growth in experiment [19] was 20.3%.
